CtBP-E1A blk – inhibitors of CtBP/E1A interaction. AlphaScreen GST-E1A/His-CtBP binding, 1536-well; stronger effect = lower value. activity change, % (test concentration not listed). AID 651724. 340,000 tested, 0.49% active; in the data active = activity change below about -65%; inconclusive = mostly about -30% to -63%; also: % is scaled to controls: 0 for no effect and ±100 for the full control effect
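Protein mix (5X: 125 nM each GST-E1A, His-CtBP) was incubated with pinned compound 2 h at 37 deg C in dark, in 50 mM Tris pH 8.0 buffer with 300 mM NaCl. Glutathione donor and nickel acceptor beads followed; AlphaScreen signal read after 1 h.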
HP1b binding inh – blocks HP1-beta chromodomain binding to methylated histone tails; Potency, µM (top dose mostly 114 µM), for inactives: top-dose activity change, negative = inhibition, hits mostly inhibitors; AID 540317; AlphaScreen HP1-beta / biotin-H3K9me3 peptide binding; P83916; 390,000 tested, 0.56% active; also: potency is read from the fitted curve at half-maximal effect; nearly all actives have a fitted effect of over 70% in size
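AlphaScreen: HP1-beta (50 nM) preformed 30 min with biotin-H3(1-18)K9me3 peptide (50 nM) in PBS pH 7.4, 0.01% Tween-20. Compound added for 30 min at RT, then streptavidin donor/nickel chelate acceptor beads (10 ug/mL) for 30 min.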
BAZ2B inh – BAZ2B (human) inhibition; AlphaScreen BAZ2B-H3K14Ac peptide displacement; AID 504333; Q9UIF8; 360,000 tested, 4.4% active; Potency, µM (series often up to 114 µM), for the others: top-dose activity change, negative = inhibition, usual class: inhibitors; also: potency is read from the fitted curve at half-maximal effect; % is scaled to controls: 0 for no effect and ±100 for the full control effect; nearly all actives have a fitted effect of over 60% in size
Target sequence (Q9UIF8 whole entry, looked up): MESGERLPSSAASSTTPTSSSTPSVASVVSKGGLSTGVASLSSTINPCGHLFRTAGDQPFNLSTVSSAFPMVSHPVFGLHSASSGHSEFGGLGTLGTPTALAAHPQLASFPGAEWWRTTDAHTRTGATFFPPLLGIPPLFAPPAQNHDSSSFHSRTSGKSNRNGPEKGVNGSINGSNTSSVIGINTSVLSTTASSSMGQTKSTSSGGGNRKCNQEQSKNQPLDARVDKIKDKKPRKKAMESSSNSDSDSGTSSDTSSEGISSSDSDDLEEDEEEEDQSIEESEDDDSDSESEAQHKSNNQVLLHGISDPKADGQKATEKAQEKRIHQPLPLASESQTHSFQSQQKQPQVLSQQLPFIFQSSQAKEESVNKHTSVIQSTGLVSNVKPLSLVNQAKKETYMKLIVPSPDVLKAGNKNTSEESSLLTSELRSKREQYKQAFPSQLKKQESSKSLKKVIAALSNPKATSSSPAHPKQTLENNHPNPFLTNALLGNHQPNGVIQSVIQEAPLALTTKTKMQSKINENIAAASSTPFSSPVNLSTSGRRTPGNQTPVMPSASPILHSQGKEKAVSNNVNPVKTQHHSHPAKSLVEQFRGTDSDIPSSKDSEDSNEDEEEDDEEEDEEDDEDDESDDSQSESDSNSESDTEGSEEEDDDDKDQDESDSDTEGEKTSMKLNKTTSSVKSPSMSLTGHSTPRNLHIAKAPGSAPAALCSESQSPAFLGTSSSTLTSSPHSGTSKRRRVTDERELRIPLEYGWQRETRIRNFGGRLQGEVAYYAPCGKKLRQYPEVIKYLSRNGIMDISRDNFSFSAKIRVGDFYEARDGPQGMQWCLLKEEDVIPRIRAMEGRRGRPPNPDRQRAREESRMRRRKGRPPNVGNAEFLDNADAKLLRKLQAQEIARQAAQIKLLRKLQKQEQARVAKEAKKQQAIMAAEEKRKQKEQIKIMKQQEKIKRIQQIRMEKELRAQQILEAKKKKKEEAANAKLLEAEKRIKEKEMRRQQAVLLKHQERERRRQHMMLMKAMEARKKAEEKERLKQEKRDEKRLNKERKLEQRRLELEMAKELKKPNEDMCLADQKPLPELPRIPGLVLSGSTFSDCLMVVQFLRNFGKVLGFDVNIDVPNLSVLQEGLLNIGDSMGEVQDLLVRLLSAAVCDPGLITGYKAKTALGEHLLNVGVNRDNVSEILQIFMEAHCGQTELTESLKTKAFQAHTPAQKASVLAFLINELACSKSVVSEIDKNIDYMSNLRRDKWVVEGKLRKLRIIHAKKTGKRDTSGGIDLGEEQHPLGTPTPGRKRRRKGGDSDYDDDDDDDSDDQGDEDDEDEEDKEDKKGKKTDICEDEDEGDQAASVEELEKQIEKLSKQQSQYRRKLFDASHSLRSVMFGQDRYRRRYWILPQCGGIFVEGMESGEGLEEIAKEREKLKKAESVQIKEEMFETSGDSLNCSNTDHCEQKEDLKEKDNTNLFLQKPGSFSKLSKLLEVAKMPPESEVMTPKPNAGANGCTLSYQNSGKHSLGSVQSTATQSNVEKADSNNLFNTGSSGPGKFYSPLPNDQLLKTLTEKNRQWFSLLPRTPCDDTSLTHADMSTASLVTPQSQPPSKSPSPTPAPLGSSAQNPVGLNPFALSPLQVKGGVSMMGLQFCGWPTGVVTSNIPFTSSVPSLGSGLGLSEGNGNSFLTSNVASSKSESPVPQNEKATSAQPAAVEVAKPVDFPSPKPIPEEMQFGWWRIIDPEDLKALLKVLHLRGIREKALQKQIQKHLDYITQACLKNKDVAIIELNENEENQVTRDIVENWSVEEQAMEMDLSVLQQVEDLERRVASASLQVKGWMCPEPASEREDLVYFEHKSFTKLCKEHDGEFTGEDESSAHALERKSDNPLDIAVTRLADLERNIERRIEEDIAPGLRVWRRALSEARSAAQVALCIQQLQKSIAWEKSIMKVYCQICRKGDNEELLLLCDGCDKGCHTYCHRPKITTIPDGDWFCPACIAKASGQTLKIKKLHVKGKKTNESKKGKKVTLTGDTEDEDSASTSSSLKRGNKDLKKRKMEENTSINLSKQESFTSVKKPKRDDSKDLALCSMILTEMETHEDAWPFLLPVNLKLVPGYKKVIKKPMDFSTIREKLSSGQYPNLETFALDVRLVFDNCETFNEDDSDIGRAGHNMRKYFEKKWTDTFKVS
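Multi-concentration screen (max 110 uM) measuring displacement of acetylated histone H3 peptide from BAZ2B by AlphaScreen, using 50 nM protein, 50 nM peptide and 10 ug/mL streptavidin donor plus Ni-chelate acceptor beads.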
JMJD2A Tudor inh – JMJD2A Tudor domain (human) inhibition; O75164; AlphaScreen JMJD2A-Tudor / H3K4me3 peptide binding; Potency, µM (series often up to 114 µM), inactives show top-dose activity change, negative = inhibition, actives largely listed as inhibitors; 390,000 tested, 4.4% active; AID 504339; also: potency is read from the fitted curve at half-maximal effect; % is scaled to controls: 0 for no effect and ±100 for the full control effect; nearly all actives have a fitted effect of over 50% in size
Six1-Eya2 blk – inhibitors of human Six1/Eya2 interaction | Q15475+O00167 | AlphaScreen GST-Six1/His-Eya2 binding, biochemical; stronger effect = lower value | activity change, % (no concentration beside the values) | 360,000 tested, 0.56% active | AID 651725; in the data active = activity change below about -65%; inconclusive = mostly about -30% to -63%; also: % is scaled to controls: 0 for no effect and ±100 for the full control effect
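AlphaScreen luminescence read after one hour at 37 °C in darkness. Pin-transferred compounds met GST-Six1 and His-Eya2 protein (5X stock 250 nM/500 nM) plus glutathione donor and Ni-chelate acceptor beads (5X, 50 ug/mL).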
G9a block – G9a (human) methyltransferase inhibition; Q96KQ7; G9a H3K9 monomethylation, AlphaScreen, 2 h; Potency, µM (top dose mostly 102 µM), without a hit: at the top dose activity, negative = inhibition, hits mostly inhibitors; 350,000 tested, 8.8% active; AID 504332; also: potency is read from the fitted curve at half-maximal effect; % is scaled to controls: 0 for no effect and ±100 for the full control effect; nearly all actives have a fitted effect of over 75% in size
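Quantitative HTS format: methyltransferase activity on a biotin-tagged H3K9 peptide is measured by AlphaScreen, using a rabbit anti-monomethyl-H3K9 antibody with streptavidin donor and anti-IgG acceptor beads. Final levels are 20 nM enzyme, 500 nM peptide, 20 uM SAM; 2 h RT.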
* marks the source's active call; other numbers are inactive results; ? = inconclusive; nt = no result shown; ! = not active in a repeat; [ ] = another dose, or the depositor's remark. Shown are actives, neighbours in structure and some others; about 10% of the full set was active somewhere. Unless noted, calls follow the shape of the dose curve; as a rule, active = well fitted inhibition curve with a large enough effect; inconclusive = small, poorly fitted or top-dose-only effect; inactive = no such curve, though single readings can be large or run the other way.

SMILES	CtBP-E1A blk	HP1b binding inh	BAZ2B inh	JMJD2A Tudor inh	Six1-Eya2 blk	G9a block
Cc1c(C(=O)N/N=C/c2ccc(-c3ccccc3[N+](=O)[O-])o2)sc(N)c1C#N	0	35%	?	?	?	-14%[59 µM]
Cc1cccc(/C(N)=N/OC(=O)C23CC4CC(CC(C4)C2)C3)c1	10	60%	43%	46%	25	66%
COc1ccc(C2NC(C(=O)O)Cc3c2[nH]c2ccccc32)cc1OC (stereo unspecified)	-4	?	3%	3.2µM*	1	?
CCCNC(=O)Cc1c(C)oc2ccccc12	6	30%	22%	-2%	4	12%
CN(C)c1ccc(NC(=O)CCN2C(=O)c3cccc([N+](=O)[O-])c3C2=O)cc1	4	29%	-35%	-17%	-6	10µM*
CC1=NC(=O)C(N=Nc2ccccc2C(=O)O)N1c1ccccc1 (stereo unspecified)	-10	-13%	28µM*	?	-21	-12%[12.7 µM]
COc1ccc(OC)c(C2C(C(=O)c3ccco3)=C(O)C(=O)N2CC2CCCO2)c1 (stereo unspecified)	0	-9%	?	-7%	13	50µM*
Cc1cc(C)nc(NC(=S)Nc2ccc(F)cc2F)c1	1	33%	-19%	5%	-2	-23%
COc1ccc(NS(=O)(=O)c2ccc(C(=O)N3CCCCCC3)cc2)cc1	0	30%[57 µM]	nt	-8%	9	nt
CC(C)c1ccc(NS(=O)(=O)c2ccc(N3C(=O)CCC3=O)cc2)cc1	-1	7%	-5%	-19%	7	nt
CC(=O)c1ccc(NC(=O)CN2CCOCC2)cc1	nt	40%	-36%	-8%	-2	-10%[59 µM]
CN1CCN(c2nc3ccccc3nc2C(C#N)C(=O)OC2CCCCC2)CC1 (stereo unspecified)	-13	-7%	56µM*	-34%	-6	?
Oc1ccc(-c2nc3ccccn3c2Nc2ccc3c(c2)OCCO3)cc1	nt	-37%	40µM*	50µM*	nt	13µM*
O=C(NCc1cccc(F)c1)C1CCC(=O)N(CC2CCCCC2)C1 (stereo unspecified)	-1	12%	-4%	-1%	6	nt
CC(C)c1noc2ncc(C(=O)c3cc(Cl)cc(Cl)c3O)cc12	?	-19%	-39%	-33%	?	-39%[59 µM]
COc1ccccc1N1C(=N)S/C(=C\c2ccc(-c3ccccc3C(=O)O)o2)C1=O	0	-13%	?	?	?	16µM*
O=C(/C=N/O)NCCCN1CCCCCC1	7	17%	50µM*	?	2	45µM*
Cc1ccc(CSCC(=O)Nc2ccc(N3CCOCC3)cc2N2CCOCC2)cc1	-1	7%	-6%	-18%	-1	28µM*
Nc1c(N)c2ccccc2oc1=O	12	17%	?	-25%	-2	?
COc1ccc(Cl)cc1NC(=O)CCn1nc(C)cc1C	nt	10%	71µM*	?	nt	-2%[59 µM]
CCc1cc2c3c(c1)C(C)CC(C)(C)N3C(=O)/C2=C1\SC(=O)NC1=O (stereo unspecified)	5	?	?	50µM*	3	25µM*
Cc1ccc(NC(=S)NCC2CCCO2)cc1C (stereo unspecified)	3	28%	-4%	-3%	-3	0%[59 µM]
O=C(COC(=O)c1ccc(Cl)cc1O)NC(=O)C1CCCCC1	-4	21%	-15%	6%	3	50µM*
COc1ccc(C(OCC(O)CN2CCC(O)CC2)c2ccc(OC)cc2)cc1 (stereo unspecified)	24	-2%	-14%	-18%	1	-13%
N[C@H](C(=O)N[C@@H]1C(=O)N2C(C(=O)O)=C(Cl)CS[C@@H]12)c1ccccc1	nt	nt	nt	nt	nt	8.9µM*!

Assay outcomes: PubChem, National Center for Advancing Translational Sciences (NCATS)
